Results published in PubChem BioAssay (NCI).
Several values for one entry are separate records, joined by “and”; a condition that tells them apart may be missing. Identical values can stand only once. Compounds without any hit were thinned out: in the full panel of roughly 83,000, 20% have a hit.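 Values shown are percent growth following 48 h exposure of cells in 96-well plates to a single concentration of compound; below 10 was considered active.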 Activity calls are given as the source filed them.

Legend:
Assay in all cases: NCI-60 one-dose screen, 48 h (100 = growth as untreated, 0 = no growth, -100 = all killed)
HCT-15 colon = system: HCT-15 colon
HT29 colon = system: HT29 colon
SNB-75 CNS = system: SNB-75 CNS
SNB-19 CNS = system: SNB-19 CNS
U251 CNS = system: U251 CNS
PC-3 prostate = system: PC-3 prostate
SK-MEL-5 melanoma = system: SK-MEL-5 melanoma
UACC-62 melanoma = system: UACC-62 melanoma
LOX IMVI melanoma = system: LOX IMVI melanoma
SK-MEL-28 melanoma = conditions: 10 µM unless noted
SK-MEL-2 melanoma = system: SK-MEL-2 melanoma
EKVX NSCLC = system: EKVX NSCLC
SN12C renal = system: SN12C renal
UO-31 renal = system: UO-31 renal
TK-10 renal = system: TK-10 renal
ACHN renal = system: ACHN renal
CAKI-1 renal = system: CAKI-1 renal
A498 renal = conditions: 10 µM unless noted
CCRF-CEM leukemia = system: CCRF-CEM leukemia
MOLT-4 leukemia = system: MOLT-4 leukemia

Measured: growth

CN1C(=O)C(N=Nc2ccc([N+](=O)[O-])cc2)SC1=S (stereo not drawn)
inactive: HCT-15 colon; 10 µM unless noted 51.7% and 50.8% | HT29 colon; 10 µM unless noted 64.4% and 80.4% | SNB-75 CNS; 10 µM unless noted 85.9% and 91.5% | SNB-19 CNS; 10 µM unless noted 69.4% and 81.4% | U251 CNS; 10 µM unless noted 62.8% and 69.4% | PC-3 prostate; 10 µM unless noted 55.5% and 50.8% | SK-MEL-5 melanoma; 10 µM unless noted 71.3% and 73.7% | UACC-62 melanoma; 10 µM unless noted 29.8% and 38.4% | LOX IMVI melanoma; 10 µM unless noted 41.9% and 51.5% | SK-MEL-28 melanoma 86.6% and 95.9% | SK-MEL-2 melanoma; 10 µM unless noted 52.2% and 60.1% | EKVX NSCLC; 10 µM unless noted 117% and 82% | SN12C renal; 10 µM unless noted 62.4% and 69.3% | UO-31 renal; 10 µM unless noted 37.2% and 49.9% | TK-10 renal; 10 µM unless noted 86.8% and 101% | ACHN renal; 10 µM unless noted 51.8% and 56.5% | CAKI-1 renal; 10 µM unless noted 103% and 75.3% | A498 renal 85.5% and 89.6% | CCRF-CEM leukemia; 10 µM unless noted 54.5% and 40.8% | MOLT-4 leukemia; 10 µM unless noted 76.7% and 70.5%

CCOc1ccc2cc(-c3nn(CC4CCNCC4)c4ncnc(N)c34)ccc2c1
90.5% (inactive) and -2.12% (active): SK-MEL-5 melanoma; 10 µM unless noted
66.1% (inactive) and -12.1% (active): MOLT-4 leukemia; 10 µM unless noted
88.4% (inactive) and 9.5% (active): CCRF-CEM leukemia; 10 µM unless noted
83% (inactive) and 5.47% (active): LOX IMVI melanoma; 10 µM unless noted
inactive: HCT-15 colon; 10 µM unless noted 81.7% and 29.8% | HT29 colon; 10 µM unless noted 69.6% and 18.5% | SNB-75 CNS; 10 µM unless noted 52.9% and 24.8% | SNB-19 CNS; 10 µM unless noted 102% and 65.9% | U251 CNS; 10 µM unless noted 83.3% and 40.2% | PC-3 prostate; 10 µM unless noted 78% and 31.4% | UACC-62 melanoma; 10 µM unless noted 14.7% | SK-MEL-2 melanoma; 10 µM unless noted 108% | EKVX NSCLC; 10 µM unless noted 101% and 55.6% | SN12C renal; 10 µM unless noted 82.9% and 28.9% | UO-31 renal; 10 µM unless noted 68.8% and 45.7% | TK-10 renal; 10 µM unless noted 77.1% and 80.5% | ACHN renal; 10 µM unless noted 102% and 49.5% | CAKI-1 renal; 10 µM unless noted 95.4% and 81.9% | A498 renal 73% and 37%
104% (inactive) and -35.3% (active): SK-MEL-28 melanoma

CCN(CC)C(=S)SSC(=S)N(CC)CC
inactive: HCT-15 colon; 10 µM unless noted 81.4% and 109% | HT29 colon; 10 µM unless noted 68.5% and 94.4% | SNB-75 CNS; 10 µM unless noted 72.6% and 93.2% | SNB-19 CNS; 10 µM unless noted 85.4% and 97% | U251 CNS; 10 µM unless noted 58.5% and 100% | PC-3 prostate; 10 µM unless noted 68.5% and 108% | SK-MEL-5 melanoma; 10 µM unless noted 40.2% and 110% | UACC-62 melanoma; 10 µM unless noted 69.6% and 105% | LOX IMVI melanoma; 10 µM unless noted 53% and 98.4% | SK-MEL-28 melanoma 61.5% and 106% | SK-MEL-2 melanoma; 10 µM unless noted 103% | EKVX NSCLC; 10 µM unless noted 89.1% and 113% | SN12C renal; 10 µM unless noted 78.9% and 106% | UO-31 renal; 10 µM unless noted 63.3% and 90.7% | TK-10 renal; 10 µM unless noted 96.9% | ACHN renal; 10 µM unless noted 71.1% and 101% | CAKI-1 renal; 10 µM unless noted 76.4% and 87.5% | A498 renal 83.7% and 111% | CCRF-CEM leukemia; 10 µM unless noted 16.9% and 102% | MOLT-4 leukemia; 10 µM unless noted 46% and 93.2%

CC1(C)OB(c2ccc(Cn3cc(F)c(=O)[nH]c3=O)cc2)OC1(C)C
inactive: HCT-15 colon; 10 µM 101% | HCT-15 colon; 50 µM 68.1% | HT29 colon; 10 µM 112% | HT29 colon; 50 µM 24.3% | SNB-75 CNS; 10 µM 103% | SNB-75 CNS; 50 µM 38.3% | SNB-19 CNS; 10 µM 103% | SNB-19 CNS; 50 µM 70.6% | U251 CNS; 10 µM 105% | U251 CNS; 50 µM 82.6% | PC-3 prostate; 10 µM 101% | PC-3 prostate; 50 µM 55.4% | SK-MEL-5 melanoma; 10 µM 98.4% | SK-MEL-5 melanoma; 50 µM 38.8% | UACC-62 melanoma; 10 µM 89.8% | UACC-62 melanoma; 50 µM 29.1% | LOX IMVI melanoma; 10 µM 98.2% | LOX IMVI melanoma; 50 µM 52.6% | SK-MEL-28 melanoma 99.4% | SK-MEL-2 melanoma; 10 µM 113% | SK-MEL-2 melanoma; 50 µM 41.5% | EKVX NSCLC; 10 µM 106% | EKVX NSCLC; 50 µM 72.1% | SN12C renal; 10 µM 102% | SN12C renal; 50 µM 80.8% | UO-31 renal; 10 µM 87.3% | UO-31 renal; 50 µM 72.8% | TK-10 renal; 10 µM 102% | TK-10 renal; 50 µM 79.3% | ACHN renal; 10 µM 103% | ACHN renal; 50 µM 92.1% | CAKI-1 renal; 10 µM 85.7% | CAKI-1 renal; 50 µM 75.1% | A498 renal 25.6% [50 µM] | CCRF-CEM leukemia; 10 µM 112% | CCRF-CEM leukemia; 50 µM 37.7% | MOLT-4 leukemia; 10 µM 99.3% | MOLT-4 leukemia; 50 µM 54.7%
